Experiments:
Assay in all cases: universal protein binding microarray (PBM); transcription factors of Arabidopsis thaliana; high values mean tight binding
GST-ANAC092(1-176) = target: T1, GST-ANAC092(1-176) (Arabidopsis thaliana, UniProt Q9FKA0 1-176); conditions: protein: recombinant; tags: GST; chain copies: 2; dsDNA, one strand shown
T1 sequence: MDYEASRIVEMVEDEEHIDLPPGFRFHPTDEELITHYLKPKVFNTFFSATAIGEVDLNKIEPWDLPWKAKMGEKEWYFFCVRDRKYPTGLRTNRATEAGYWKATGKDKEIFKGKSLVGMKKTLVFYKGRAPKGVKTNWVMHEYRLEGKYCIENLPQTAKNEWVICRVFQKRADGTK
In short: (§1)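 GST-tagged proteins (NAC-domain, full-length or DNA-binding-domain) were induced in cells, with zinc acetate supplied for zinc-finger proteins, then purified on glutathione–Sepharose 4B. Each was tested in duplicate at 200 to 500 nM final on custom all-10-mer Agilent 4 × 180K arrays rendered double-stranded by primer extension. The binding value is the normalised enrichment score (E-score) across gapped and ungapped 8-mers.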

GST-NTL6(1-168) = GST-NTL6(1-168) (Arabidopsis thaliana, UniProt Q9SCK6 1-168); conditions: protein: recombinant; tags: GST; chain copies: 2; dsDNA, one strand shown
In short: as §1

GST-ANAC055(1-171) = target: T2, GST-ANAC055(1-171) (Arabidopsis thaliana, UniProt Q9LDY8 1-171); conditions: protein: recombinant; tags: GST; chain copies: 2; dsDNA, one strand shown
T2 sequence: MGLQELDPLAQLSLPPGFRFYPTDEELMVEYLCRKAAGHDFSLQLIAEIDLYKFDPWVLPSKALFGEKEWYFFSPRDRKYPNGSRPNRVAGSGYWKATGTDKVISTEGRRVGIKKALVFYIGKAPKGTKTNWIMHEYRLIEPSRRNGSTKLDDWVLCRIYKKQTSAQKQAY
In short: as §1

GST-ATAF1 NAC domain = target: T3, GST-ATAF1 NAC domain (Arabidopsis thaliana, UniProt Q39013 7-158); conditions: protein: recombinant; tags: GST; chain copies: 2; dsDNA, one strand shown
T3 sequence: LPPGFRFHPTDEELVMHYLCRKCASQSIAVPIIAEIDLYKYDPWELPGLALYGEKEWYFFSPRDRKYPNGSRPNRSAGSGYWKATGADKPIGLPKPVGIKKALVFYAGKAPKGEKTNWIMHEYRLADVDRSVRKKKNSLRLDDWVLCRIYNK
In short: as §1

[1] = target: T4, GST-ANAC092(1-285) full length (Arabidopsis thaliana, UniProt Q9FKA0 1-285); conditions: protein: recombinant; tags: GST; chain copies: 2; dsDNA, one strand shown
T4 sequence: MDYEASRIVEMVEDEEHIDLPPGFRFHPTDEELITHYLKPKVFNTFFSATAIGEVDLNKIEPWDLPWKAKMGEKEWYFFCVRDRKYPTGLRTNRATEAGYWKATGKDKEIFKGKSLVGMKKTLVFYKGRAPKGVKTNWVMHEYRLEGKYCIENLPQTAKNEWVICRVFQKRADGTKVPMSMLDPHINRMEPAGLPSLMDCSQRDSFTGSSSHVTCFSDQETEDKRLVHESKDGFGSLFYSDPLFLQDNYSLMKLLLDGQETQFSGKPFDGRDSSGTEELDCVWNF
In short: as §1

GST-NST2(1-184) = target: T5, GST-NST2(1-184) (Arabidopsis thaliana, UniProt Q9M274 1-184); conditions: protein: recombinant; tags: GST; chain copies: 2; dsDNA, one strand shown
T5 sequence: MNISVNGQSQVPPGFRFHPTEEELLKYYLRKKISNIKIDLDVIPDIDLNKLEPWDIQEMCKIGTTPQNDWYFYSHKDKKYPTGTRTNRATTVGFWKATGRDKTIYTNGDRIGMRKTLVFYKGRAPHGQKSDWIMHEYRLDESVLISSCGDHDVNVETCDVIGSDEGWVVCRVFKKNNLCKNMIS
In short: as §1

GST-SND1(1-203) = target: T6, GST-SND1(1-203) (Arabidopsis thaliana, UniProt Q9LPI7 1-203); conditions: protein: recombinant; tags: GST; chain copies: 2; dsDNA, one strand shown
T6 sequence: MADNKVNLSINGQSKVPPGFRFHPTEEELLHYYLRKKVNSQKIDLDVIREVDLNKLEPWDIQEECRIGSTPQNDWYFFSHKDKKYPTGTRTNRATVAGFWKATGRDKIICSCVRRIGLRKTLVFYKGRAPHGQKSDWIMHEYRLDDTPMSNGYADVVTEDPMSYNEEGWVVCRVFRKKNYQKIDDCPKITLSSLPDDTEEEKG
In short: as §1

GST-VND7 NAC domain = target: T7, GST-VND7 NAC domain (Arabidopsis thaliana, UniProt Q9C8W9 9-158); conditions: protein: recombinant; tags: GST; chain copies: 2; dsDNA, one strand shown
T7 sequence: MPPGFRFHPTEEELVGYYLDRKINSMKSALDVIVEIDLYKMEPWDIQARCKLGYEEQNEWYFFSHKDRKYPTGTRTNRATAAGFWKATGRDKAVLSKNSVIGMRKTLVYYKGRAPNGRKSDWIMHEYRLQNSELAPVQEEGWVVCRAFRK
In short: as §1

GST-ANAC019 NAC domain = target: T8, GST-ANAC019 NAC domain (Arabidopsis thaliana, UniProt Q9C932 14-162); conditions: protein: recombinant; tags: GST; chain copies: 2; dsDNA, one strand shown
T8 sequence: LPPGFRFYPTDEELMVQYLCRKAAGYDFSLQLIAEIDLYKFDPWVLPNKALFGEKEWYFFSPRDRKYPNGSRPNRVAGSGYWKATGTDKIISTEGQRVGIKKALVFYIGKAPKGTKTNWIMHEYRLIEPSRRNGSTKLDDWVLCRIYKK
In short: as §1

GST-NTL8 NAC domain = target: T9, GST-NTL8 NAC domain (Arabidopsis thaliana, UniProt Q9XIN7 14-156); conditions: protein: recombinant; tags: GST; chain copies: 2; dsDNA, one strand shown
T9 sequence: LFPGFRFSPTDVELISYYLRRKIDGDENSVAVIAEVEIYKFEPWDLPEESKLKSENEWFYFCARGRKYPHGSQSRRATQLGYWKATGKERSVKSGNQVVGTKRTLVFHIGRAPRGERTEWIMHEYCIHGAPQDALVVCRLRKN
In short: as §1

GST-NAP(1-166) = target: T10, GST-NAP(1-166) (Arabidopsis thaliana, UniProt O49255 1-166); conditions: protein: recombinant; tags: GST; chain copies: 2; dsDNA, one strand shown
T10 sequence: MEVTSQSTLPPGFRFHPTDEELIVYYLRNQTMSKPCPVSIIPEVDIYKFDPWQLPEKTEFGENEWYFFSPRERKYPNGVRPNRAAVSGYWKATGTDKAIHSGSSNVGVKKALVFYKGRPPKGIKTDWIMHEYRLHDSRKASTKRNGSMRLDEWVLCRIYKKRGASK
In short: as §1

GST-WRKY1(266-371) = GST-WRKY1(266-371) (Arabidopsis thaliana, UniProt Q9SI37 266-371); conditions: protein: recombinant; tags: GST; dsDNA, one strand shown
In short: as §1

GST-NTL6(1-168), sequence (Q9SCK6 1-168): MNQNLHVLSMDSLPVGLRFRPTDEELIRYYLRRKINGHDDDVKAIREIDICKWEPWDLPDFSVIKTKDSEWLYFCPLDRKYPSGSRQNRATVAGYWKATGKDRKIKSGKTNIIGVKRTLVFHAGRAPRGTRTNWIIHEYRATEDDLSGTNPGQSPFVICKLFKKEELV
GST-WRKY1(266-371), sequence (Q9SI37 266-371): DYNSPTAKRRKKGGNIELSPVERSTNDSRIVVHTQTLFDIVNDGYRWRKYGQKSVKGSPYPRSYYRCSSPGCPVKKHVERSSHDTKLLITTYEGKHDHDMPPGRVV

Sequence | binding signal (GST-ANAC092(1-176)) [E-score] | binding signal (GST-NTL6(1-168)) [E-score] | binding signal (GST-ANAC055(1-171)) [E-score] | binding signal (GST-ATAF1 NAC domain) [E-score] | binding signal [1] [E-score] | binding signal (GST-NST2(1-184)) [E-score] | binding signal (GST-SND1(1-203)) [E-score] | binding signal (GST-VND7 NAC domain) [E-score] | binding signal (GST-ANAC019 NAC domain) [E-score] | binding signal (GST-NTL8 NAC domain) [E-score] | binding signal (GST-NAP(1-166)) [E-score] | binding signal (GST-WRKY1(266-371)) [E-score]
TCGCGTAA | 0.283 | 0.0668 | 0.0885 | 0.141 | 0.385 | 0.259 | 0.459 | 0.14 |  |  |  | 
CCCCACCC | 0.209 | 0.274 | 0.0515 | 0.234 | 0.278 | 0.182 | 0.272 | 0.171 | 0.177 | 0.277 |  | 
CTAGCGTA | 0.262 |  | 0.0674 |  | 0.398 | 0.168 | 0.45 | 0.118 |  |  | 0.0722 | 
ATCGCGTA | 0.261 |  |  | 0.165 | 0.404 | 0.211 | 0.442 | 0.104 |  |  | 0.149 | 
TGACTTAA |  | 0.342 |  | 0.107 | 0.102 | 0.183 | 0.249 | 0.089 |  |  |  | 0.427
ACCTTTCC | 0.188 | 0.196 | 0.0893 |  | 0.0538 | 0.0986 | 0.143 | 0.0596 |  | 0.431 |  | 
GAAGGAAA | 0.243 | 0.455 | 0.184 | 0.096 | 0.131 | 0.214 | 0.234 | 0.108 | 0.118 | 0.485 |  | 
GTCAAACA |  |  |  |  | 0.11 |  | 0.0891 | 0.0699 |  |  |  | 0.475
AGGGTAAA | 0.1 | 0.0852 | 0.0614 |  | 0.0699 | 0.14 | 0.153 | 0.108 |  | 0.429 | 0.0883 | 

From paper PMC4081100, “A DNA-binding-site landscape and regulatory network analysis for NAC transcription factors in Arabidopsis thaliana”
